Source: PubChem BioAssay AID588689 (Southern Research Specialized Biocontainment Screening …, 2011)
Several values for one entry are separate records, joined by “and”; a condition that tells them apart may be missing. Identical values can stand only once. Among all 340,000 compounds or so, about 1,000 (0.29%) were called active. Cut-off read from the data, not from the text of the source: inconclusive = inhibition above about 29% without an active follow-up result; inactive = below that. A selection follows. Results with a measured potency or affinity are listed apart.

Molecular target: Genome polyprotein (Dengue virus type 2 (strain 16681-PDK53)) (UniProt P29991)
Assay: Dengue-2 NS5 methyltransferase inhibitors, primary screen, biochemical, confirmation dose response (AID 588689)
Details: Dengue-2 NS5 methyltransferase capping enzyme assay, at 25 µM, stronger effect = higher value
[1] = measured here: pilot screen replicate inhibition

With `CC(C)c1ccc(Nc2nc(N3CCOCC3)nc(N3CCOCC3)n2)cc1` the inhibition was -4.95% (inactive).

For `COC(=O)C(C(=O)OC)N1C(=O)CCC1=O`, the inhibition was -3.21% (inactive).

`CC(=O)c1ccc(NC(=O)CCc2nnc3ccc(N4CCCC4)nn23)cc1` was tested, and the inhibition was 1.97% (inactive).

With `CN(C)C1=NC[C@H](Cc2ccccc2)N1CC1CCC(C(C)(C)C)CC1` (some centres not stated) the inhibition was 0.79% (inactive).

With `Cc1ccc([C@@H]2CC=C(C(=O)O)[C@H](c3ccc(Cl)cc3)N2S(=O)(=O)c2ccc(C)cc2)cc1` the inhibition was 19.5% (inactive).

`Cc1ccc(S(=O)(=O)N2[C@@H](c3ccc(C(C)(C)C)cc3)C(C(=O)O)=CC[C@H]2c2ccc(C(C)C)cc2)cc1` was tested, and the inhibition was -2.65% (inactive) and the inhibition [1] was 0.6%.

`Cc1ccc(S(=O)(=O)N2[C@@H](c3ccc(Cl)cc3)C(C(=O)O)=CC[C@H]2c2ccc(Cl)cc2)cc1` was tested, and the inhibition was 13.5% (inactive).

In the case of `Cc1ccc([C@@H]2CC=C(C(=O)O)[C@H](c3ccccc3)N2S(=O)(=O)c2ccc(C)cc2)cc1`, the inhibition was -3.2% (inactive).

For `Cc1ccc(S(=O)(=O)NCCC(=O)OCC(=O)N(Cc2ccccc2)C(C)(C)C)cc1`, the inhibition was 7.2% (inactive).

For `CC1(C)CC2CC(C)(CN2C(=O)COC(=O)c2cccc([N+](=O)[O-])c2)C1` (configuration not stated), the inhibition was 6.17% (inactive).

In the case of `CC(C(=O)Nc1ccccc1F)N1C(=O)c2ccccc2C1=O` (configuration not stated), the inhibition was 4.32% (inactive).

With `CC(C(=O)Nc1ccc2c(c1)OCO2)N(C)CC(=O)Nc1ccc(Cl)cc1` (configuration not stated) the inhibition was 2.29% (inactive).

In the case of `Cc1ccc2c(C(=O)CN3CCCCC3CCO)c(C)[nH]c2c1` (configuration not stated), the inhibition was -12.1% (inactive).

In the case of `Cc1ccc(N2CN(Cc3ccco3)CNC2=S)cc1`, the inhibition was -4.68% (inactive).

For `CC(OC(=O)C1CC1C)C(=O)Nc1ncc(Cl)cc1Cl` (configuration not stated), the inhibition was -5.81% (inactive).

In the case of `O=S(=O)(Nc1nc2ccccc2nc1NCc1ccco1)c1ccccc1`, the inhibition was 26.3% (inactive).

For `O=S(=O)(Nc1nc2ccccc2nc1NCc1ccco1)c1ccc(F)cc1`, the inhibition was 21.1% (inactive).

For `CCCNC(=O)NC(=O)c1cnccc1C(F)(F)F`, the inhibition was 3.85% (inactive).

In the case of `CC1=NOC(=O)/C1=C/c1ccc(O)cc1`, the inhibition was 33.3% (inactive).

For `CCN(CC)c1ccc(/C=C2/C(=O)ON=C2C)cc1`, the inhibition was -145% (inactive).

For `CC1=NOC(=O)/C1=C/c1ccc(O)c(Cl)c1`, the inhibition was 6.53% (inactive).

With `CC1=NOC(=O)/C1=C/c1ccc(O)c(Br)c1` the inhibition was -9.14% (inactive).

`CCc1nc(SCC(=O)NCCc2ccccc2)n[nH]1` was tested, and the inhibition was 0% (inactive).

With `CCCC(c1nnnn1C(C)(C)CC)N1CCN(C(=O)c2ccco2)CC1` (configuration not stated) the inhibition was 3.16% (inactive).

In the case of `O=C(c1cccc(S(=O)(=O)Nc2ccc(Br)cc2)c1)N1CCCC1`, the inhibition was -8.06% (inactive).

`COc1ccc(S(N)(=O)=O)cc1C(=O)NNC(=O)c1cccc(S(=O)(=O)N2CCOCC2)c1` was tested, and the inhibition was 3.75% (inactive).

In the case of `Cc1ccc(C)c(S(=O)(=O)N2CCCC2CNC(=O)C(=O)NCc2ccco2)c1` (configuration not stated), the inhibition was 0% (inactive).

With `O=C(CN1CCC(c2nc3ccccc3s2)CC1)N1CCCCC1` the inhibition was -11.7% (inactive).

In the case of `O=C1C=CC(=O)N1c1ccccc1N1C(=O)C=CC1=O`, the inhibition was 5.05% (inactive).

For `O=C1c2ccccc2C(=O)N1N(c1ccccc1)c1ccccc1`, the inhibition was 0% (inactive).

With `NC(=O)c1ccc(NCCCN2CCOCC2)c([N+](=O)[O-])c1` the inhibition was -4.51% (inactive).

For `CC(=O)N1CCN(c2nc(N)c(C#N)c(CC#N)c2C#N)CC1`, the inhibition was -8.51% (inactive).

`COc1ccc(S(=O)(=O)N2CCOCC2)cc1NC(=O)COC(=O)C1CC1C` (configuration not stated) was tested, and the inhibition was -7.51% (inactive).

In the case of `CC1=NN(c2ccccc2)C(=O)C1N=Nc1ccc(S(N)(=O)=O)cc1` (configuration not stated), the inhibition was -3.93% (inactive).

`CCCCc1nc2ccc(S(=O)(=O)O)cc2[nH]1` was tested, and the inhibition was -2.87% (inactive).

With `CCN(CC)CCNC(=O)Cn1c(=O)c2cccn2c2ccc(F)cc21` the inhibition was -0.65% (inactive).

With `O=C(CNC(=O)c1ccc(Br)o1)NNC(=O)COc1ccccc1Cl` the inhibition was 1.1% (inactive).

`COc1ccc2c(c1)-c1nc(/N=C/c3ccccc3O)sc1CC2` was tested, and the inhibition was 29.6% (inactive).

For `COc1ccc2c(c1)-c1nc(/N=C/c3ccc(O)c(OC)c3)sc1CC2`, the inhibition was 27.5% (inactive).

In the case of `Oc1c(CN2CCOCC2)cc(CN2CCOCC2)c(O)c1CN1CCOCC1`, the inhibition was 20.2% (inactive).

In the case of `Oc1c(CN2CCOCC2)ccc(CN2CCOCC2)c1O`, the inhibition was 25.3% (inactive).

With `C=CC(n1cncn1)C(O)(c1ccccc1)c1ccccc1` (configuration not stated) the inhibition was -1.2% (inactive).

With `Cc1ccc(S(=O)(=O)/N=C2\C=C(Nc3cccc(C(=O)O)c3)C(=O)c3ccccc32)cc1` the inhibition was 9.52% (inactive).

For `COC(=O)c1ccccc1NC1=C/C(=N\S(=O)(=O)c2cccs2)c2ccccc2C1=O`, the inhibition was 7.26% (inactive) and 0.39% (inactive).

With `CCc1ccc(S(=O)(=O)/N=C2\C=C(Nc3ccc(C(=O)O)cc3)C(=O)c3ccccc32)cc1` the inhibition was 26.1% (inactive).

`Cc1ccc(S(=O)(=O)/N=C2\C=C(Nc3cccc(C(=O)O)c3)C(=O)c3ccccc32)c(C)c1` was tested, and the inhibition was 13.2% (inactive).

For `Cc1ccc(NC2=C/C(=N/S(=O)(=O)c3cccs3)c3ccccc3C2=O)cc1C`, the inhibition was 1.44% (inactive).

With `O=C1C(Nc2ccc(O)cc2)=C/C(=N/S(=O)(=O)c2cccs2)c2ccccc21` the inhibition was 22.4% (inactive).

For `CCc1ccc(S(=O)(=O)/N=C2\C=C(Nc3cccc(C(=O)O)c3)C(=O)c3ccccc32)cc1`, the inhibition was 5.86% (inactive).

For `O=C1C(Nc2ccccc2)=C/C(=N/S(=O)(=O)c2cccs2)c2ccccc21`, the inhibition was 0% (inactive).

In the case of `CCOC(=O)C1(CC2CCCCO2)CCN(Cc2c(C)cc(C)cc2-n2cccn2)CC1` (configuration not stated), the inhibition was -10.8% (inactive).

With `COc1ccc(S(=O)(=O)N2CCCCC2)cc1NC(=O)COC(=O)c1ccco1` the inhibition was -2.61% (inactive).

`O=C(Nc1ccc(F)cc1)OCCOc1ccc([N+](=O)[O-])cc1` was tested, and the inhibition was -1.94% (inactive).

With `CC(C)(C)OC(=O)COc1cc(F)ccc1[N+](=O)[O-]` the inhibition was -8.99% (inactive).

`Cc1cc(NC(=O)C2C3C(=O)N(CCC(C)C)C(C(=O)NCc4ccccc4)C34C=CC2(C)O4)no1` (configuration not stated) was tested, and the inhibition was -10.5% (inactive).

With `Cc1ccc(C(C)C)c(OCC(=O)NCC(c2cccs2)N2CCOCC2)c1` (configuration not stated) the inhibition was 0.74% (inactive).

With `Cc1ccc(-n2c(-c3ccc(Cl)cc3Cl)n[nH]c2=S)cc1` the inhibition was -16.5% (inactive) and the inhibition [1] was -6.44%.

For `COc1ccc(NS(=O)(=O)c2csc(C(=O)N3CCCC3)c2)c(OC)c1`, the inhibition was -6.24% (inactive).

In the case of `O=C(COC(=O)Cc1n[nH]c(=O)c2ccccc12)NNC(=O)c1ccc(Br)cc1`, the inhibition was -4.04% (inactive).

In the case of `CCC(=O)Nn1c(C)nnc1C`, the inhibition was -2.7% (inactive).

With `Cc1ccc(S(=O)(=O)N2[C@@H](c3ccccc3)C(C(=O)O)=CC[C@H]2c2ccc(Cl)c(Cl)c2)cc1` the inhibition was 10.4% (inactive).

With `Cc1ccc(S(=O)(=O)N2[C@@H](c3ccc(C(C)(C)C)cc3)C(C(=O)O)=CC[C@H]2c2ccc(Cl)c(Cl)c2)cc1` the inhibition was 9.77% (inactive).

`Cc1ccc(S(=O)(=O)N2[C@@H](c3ccc(Cl)cc3)C(C(=O)O)=CC[C@H]2c2ccc(Cl)c(Cl)c2)cc1` was tested, and the inhibition was 27.3% (inactive).

`Cc1ccc([C@H]2C(C(=O)O)=CC[C@@H](c3ccc(C)cc3)N2S(=O)(=O)c2ccc(C)cc2)cc1` was tested, and the inhibition was 5.29% (inactive) and the inhibition [1] was -0.615%.

`Cc1ccc(S(=O)(=O)N2[C@@H](c3ccc(Cl)cc3)C(C(=O)O)=C[C@H]2CC2CCCC2)cc1` was tested, and the inhibition was 19.2% (inactive) and the inhibition [1] was 4.89%.

With `Cc1ccc([C@H]2C(C(=O)O)=C[C@@H](CC3CCCC3)N2S(=O)(=O)c2ccc(C)cc2)cc1` the inhibition was 20.2% (inactive).

With `Cc1ccc(S(=O)(=O)N2[C@@H](c3ccc(Br)cc3)C(C(=O)O)=CC[C@H]2c2cccc(Cl)c2)cc1` the inhibition was -1.32% (inactive) and the inhibition [1] was 1.82%.

For `CCc1ccc([C@@H]2CC=C(C(=O)O)[C@H](c3ccc(Br)cc3)N2S(=O)(=O)c2ccc(C)cc2)cc1`, the inhibition was 25.8% (inactive) and the inhibition [1] was 10.7%.

For `O=C(N/N=C/c1cc(Br)c(Br)o1)c1cc2ccccc2o1`, the inhibition was -5.43% (inactive).

For `O=C1CCC[C@@H]2C[C@@]3(C[C@@H]4CCN1[C@H]24)Nc1cc(Cl)ccc1NC3=NCc1ccccc1`, the inhibition was -11.9% (inactive).

`O=C(NCCCc1ccccc1)c1cccc(NC(=O)C2CCCCC2)c1` was tested, and the inhibition was -8.46% (inactive).

For `COc1ccc(C2=NN(C(=O)c3ccc(Cl)c([N+](=O)[O-])c3)C(c3ccccc3)C2)cc1` (configuration not stated), the inhibition was -4.55% (inactive).

With `Cc1ccc(NC(=S)NN2CCN(C)CC2)c(C)c1` the inhibition was 3.57% (inactive).

With `Cn1c2cc(C#N)sc2c2cnn(Cc3ccc(F)cc3)c(=O)c21` the inhibition was -9.27% (inactive) and the inhibition [1] was -3.06%.

With `Cc1ccccc1-c1cc(C(=O)NCc2cccc(C(F)(F)F)c2)n(CC2CC(c3cccnc3)=NO2)n1` (configuration not stated) the inhibition was 5.79% (inactive).

With `CCOc1ccccc1C=NNc1ccc([N+](=O)[O-])cn1` the inhibition was -10.8% (inactive).

`Cc1ccc(-c2cc(C(=O)N3CCC(C)CC3)c3ccccc3n2)cc1` was tested, and the inhibition was -0.67% (inactive).

For `COc1nnc(-c2ccccc2)s1`, the inhibition was -4.6% (inactive).

In the case of `O=C(O)C1=CC[C@@H](c2ccc(Cl)cc2)N(S(=O)(=O)c2ccc(Cl)cc2)[C@H]1c1ccccc1`, the inhibition was 15.7% (inactive).

`Cc1ccc(S(=O)(=O)N2[C@@H](c3ccc(Br)cc3)C(C(=O)O)=CC[C@H]2c2ccc(Cl)cc2)cc1` was tested, and the inhibition was 26.7% (inactive).

`CCCCC1CCC(C(=O)NCC(c2ccco2)N2CCOCC2)CC1` (configuration not stated) was tested, and the inhibition was -3.1% (inactive).

`CCCCCn1c(=O)c(C(=O)OCC)c(O)c2ccccc21` was tested, and the inhibition was -0.68% (inactive).

`CCCCn1c(=O)c(-c2ccccc2)c(O)c2ccccc21` was tested, and the inhibition was -4.09% (inactive).

`CCCCn1c(=O)c(C(=O)OCC)c(O)c2ccccc21` was tested, and the inhibition was 3.24% (inactive).

In the case of `CCn1c(=O)c(-c2ccccc2)c(O)c2ccccc21`, the inhibition was 0% (inactive).
